TIM10 inh = growth inhibitors of TIM10 yeast strain | S. cerevisiae TIM10 strain growth, BacTiter-Glo luminescence, 24 h | inhibition, % at 10 µM | 330,000 compounds, 1.4% hits;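 active means inhibition of 40% or more at the single tested concentration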;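 further: wild-type TIM10 isogenic control strain grown at permissive 25 °C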
PfHsp90 yeast 2 = inhibits growth of yeast expressing Plasmodium falciparum Hsp90. 310,000 compounds, 0.32% hits. S. cerevisiae expressing PfHsp90, BacTiter-Glo ATP, 48 h; yeast lacking PDR1 and PDR3 efflux regulators. AID 504621. inhibition, % at 9.4 µM;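 active means every replicate shows inhibition above about 80%, whatever the replicate mean, limit read from the data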;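 further: 0% = DMSO neutral controls and 100% = 20 µM radicicol positive controls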
tim10-1 inh = inhibits growth of tim10-1 mutant yeast; 330,000 compounds, 2.2% hits; AID 463190; inhibition, % at 20 µM; S. cerevisiae tim10-1 ts strain growth, BacTiter-Glo, 24 h;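 active means inhibition of at least 40%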;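 further: mutant grown at 25 °C; 0% = DMSO wells with yeast and 100% = wells holding no yeast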
tim23-1 inh = inhibits growth of tim23-1 mutant yeast | 330,000 compounds, 1.3% hits | AID 463212 | S. cerevisiae tim23-1 growth, BacTiter-Glo luminescence, 24 h | inhibition, % at 20 µM;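 active means growth inhibition of the mutant yeast at or above 50%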;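 further: temperature-sensitive mutant grown at 25 °C; plate controls were DMSO-treated mutant yeast for no effect and medium wells lacking yeast for full effect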
SKKanGAS inh = blocks kanamycin growth of S. pyogenes SKKanGAS strain; BacTiter-Glo, 6 h; inhibition, % at 7.5 µM; 300,000 compounds, 1.3% hits;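 active means mean replicate score, as percent of positive control median, at least 50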;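 further: strain carries kanamycin resistance gene driven by streptokinase promoter and grows in 40 µg/ml kanamycin; loss of luminescence reflects streptokinase promoter inhibition or plain growth inhibition; 0% = median of DMSO wells and 100% = positive control at its reference dose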
tim10-1 conf = confirmation of tim10-1 mutant yeast growth inhibitors; 7,400 compounds, 56% hits; S. cerevisiae tim10-1 ts strain growth, BacTiter-Glo, 24 h; AID 463213; shares compounds with tim10-1 inh; inhibition, % at 20 µM;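 active means inhibition of yeast growth at or above a set limit in either of two repeat tests at 20 µM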;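 further: tim10-1 mutant grown at permissive 25 °C to find synthetic lethal compounds; 0% = DMSO yeast wells and 100% = medium wells without yeast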
TIM10 conf = TIM10 yeast growth inhibition, confirmed. inhibition, % at 10 µM. AID 463215. shares compounds with TIM10 inh. 4,600 compounds, 63% hits. S. cerevisiae tim10 strain growth, BacTiter-Glo luminescence, 24 h;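 active means inhibition of yeast growth at or above a set limit in either of two replicates at 10 µM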;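 further: this counterscreen used the strain with wild-type TIM10; 0% = yeast with DMSO and 100% = medium wells lacking yeast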
tim23-1 confirm = tim23-1 yeast growth inhibition, confirmed; shares compounds with tim23-1 inh; 4,400 compounds, 83% hits; inhibition, % at 20 µM; S. cerevisiae tim23-1 growth, BacTiter-Glo luminescence, 24 h; AID 463218;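 active means inhibition above about 39% in either of two replicate wells at 20 µM, limit read from the data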;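 further: temperature-sensitive tim23-1 mutant grown at 25 °C; 0% = DMSO wells with yeast and 100% = medium wells without yeast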
Numbers without * were called inactive; x = no result given. A selection: hits, their analogues and other compounds. The true share with any hit is near 4.4%.

SMILES	TIM10 inh	PfHsp90 yeast 2	tim10-1 inh	tim23-1 inh	SKKanGAS inh	tim10-1 conf	TIM10 conf	tim23-1 confirm
Cc1ccc(N2C(=O)CC(N(O)C3CC(=O)N(c4ccc(C)cc4)C3=O)C2=O)cc1 (stereo unspecified)	4	-6	12	12	-1	x	x	x
O=C(Oc1cccc2ccccc12)c1cc(Cl)nc2ccccc12	16	5	18	24	29	x	x	x
COc1ccc(OCc2cc(/C=N\NC(=O)c3ccccc3)ccc2OC)cc1	34	-5	49*	52*	8	31	x	45*
COc1ccc(CN2CCN(Cc3ccc(Br)cc3)CC2)c(OC)c1OC	10	1	4	8	-10	x	x	x
COC(=O)c1c(NC(=O)c2cccc(S(=O)(=O)N3CCN(C)CC3)c2)sc(C)c1C	28	x	57*	55*	-13	42*	x	47*
O=C(c1cccs1)N1CCN(c2nnc(-c3ccccc3)c3ccccc23)CC1	43*	x	27	51*	5	x	-2	26
Cc1cccc(CCNC(=O)c2oc3c(C)c(C)ccc3c2C)n1	25	19	31	46	1	x	x	x
COc1ccc(N2CCCC2)c(NC(=O)c2ccc([N+](=O)[O-])o2)c1	71*	-7	62*	68*	2	51*	80*	43*
Cc1cccc(C)c1NS(=O)(=O)c1ccc(-c2cnc(C3CC3)o2)cc1	36	-54	54*	71*	12	32*	x	63*
CNc1nc(N)c([N+](=O)[O-])c(Nc2cccc(Cl)c2)n1	62*	x	55*	59*	-1	49*	66*	64*
Cc1ccc(-n2ncc3c2CCCC3NC(=O)c2csnn2)cc1C (stereo unspecified)	26	-4	59*	52*	-2	41*	x	43*
Cc1ccc(C(=O)Nc2ccc3ccccc3n2)cc1	-8	0	15	19	-5	x	x	x
CCN(CC(=O)Nc1c(F)cccc1F)C(=O)c1cnccn1	-2	x	-5	16	1	x	x	x
CCOc1ccc(S(=O)(=O)N2CCN(C(=O)c3cc(C4CC4)nn3-c3ccccc3)CC2)cc1	4	-36	19	11	x	x	x	x
Nc1nc(-c2ccc3c(c2)CCCC3)cs1	32	3	59*	51*	x	44*	x	54*
Cc1c(C(=O)N(Cc2ccccc2)C(C)C)cnn1-c1ccccc1	9	3	-4	23	-1	x	x	x
COc1cccc(C(=O)Oc2ccc3ccc(O)cc3c2)c1	34	x	43*	57*	-3	38*	x	54*
Cn1nnc(NC(=S)NC(=O)c2cccc3c(Cl)cccc23)n1	11	-36	49*	52*	-15	-2	x	39*
Cc1cc(N)n2ncc(-c3ccccc3)c2n1	22	7	28	15	-7	x	x	x
CCc1nc2sc3ccccc3c(=O)c2c(=O)n1Cc1ccco1	34	-80	69*	53*	5	61*	x	62*
CC(C)(C)C(CO)NC(=O)c1ccc[nH]1 (stereo unspecified)	-11	-11	-5	-12	x	x	x	x
CC(C)Cc1nc2oc3c(Cl)ncnc3c2c2c1CCC2	37	-37	50*	55*	-9	36*	x	55*
COc1ccc(NC(=O)COc2ccccc2C)cc1S(=O)(=O)N1CCCCC1	-18	x	-12	2	-2	x	x	x
CC(OC(=O)[C@@H](NC(=O)OCc1ccccc1)C(C)C)C(=O)Nc1ccc(N2CCOCC2)cc1 (stereo partly specified)	x	-5	x	x	x	x	x	x
O=C(CCc1ccccc1)N[C@@H]1c2ccccc2CC[C@@H]1OCc1ccccc1	1	13	22	37	x	x	x	x
SMILES	TIM10 inh	PfHsp90 yeast 2	tim10-1 inh	tim23-1 inh	SKKanGAS inh	tim10-1 conf	TIM10 conf	tim23-1 confirm
COc1ccc(-c2cn(Cc3ccc(C)cc3)nn2)cc1	1	-47	-3	9	3	x	x	x
O=C(/C=C/c1ccco1)Nc1nc(-c2ccccc2)cs1	-2	-33	-58	23	6	x	x	x
Cc1ccc(CNC(=O)c2ccc([N+](=O)[O-])o2)cc1	67*	8	62*	64*	56*	57*	40*	54*
S=C(Nc1ccccn1)Nc1ccccc1Cl	27	-16	6	28	15	x	x	x
O=S(=O)(c1ccccc1)N1N=C(c2ccc(Br)cc2)CC1c1ccco1 (stereo unspecified)	9	10	37	39	-4	x	x	x
CCc1ccc2oc(-c3cc(N)ccc3Cl)nc2c1	50*	-19	44*	56*	3	27	23	47*
COc1cccc(/C=C/C(=O)OCC(=O)Nc2cccc(S(=O)(=O)NC3=NCCCCC3)c2)c1	0	-16	1	6	x	x	x	x
O=C(Nc1nc(-c2cccs2)c(C(=O)C(F)(F)F)s1)c1ccco1	56*	2	56*	62*	-7	73*	59*	79*
O=C(c1cc(-c2ccc3c(c2)OCO3)on1)N1CCN(c2ccc(F)cc2)CC1	-12	-31	12	6	-3	x	x	x
Cc1ccccc1NC(=O)/C=C/c1cccs1	9	27	22	20	0	x	x	x
O=C(Nc1ccc(Cl)cn1)c1ccccc1[N+](=O)[O-]	18	-7	-2	-10	-10	x	x	x
CCSc1nsc(NC(=O)Nc2cccc(F)c2)n1	69*	-5	61*	78*	66*	72*	60*	84*
O=c1cc(CN2CCc3ccccc32)c2ccc(O)cc2o1	20	3	44*	51*	-5	32*	x	48*
COc1ccc(-n2nc(C(=O)NCC(=O)NCCCN3CCOCC3)c3ccccc3c2=O)cc1OC	-17	0	8	12	-11	x	x	x
O=C(NC(Cc1ccc(O)cc1)C(=O)N=Nc1c(O)[nH]c2ccccc12)c1ccccc1 (stereo unspecified)	x	13	x	x	x	x	x	x
CC(=O)O[C@]1(C(C)=O)CCC2C3C=C(C)C4=CC(=O)CC[C@]4(C)C3CC[C@@]21C (stereo partly specified)	2	-7	26	33	1	x	x	x
CC(=O)NCCn1c(SCc2ccc(C)cc2C)nc2ccccc2c1=O	34	4	40*	56*	6	27	x	33
CCOC(=O)c1sc(NC(=O)c2c(C)nn(Cc3ccccc3)c2C)cc1C	61*	19	43*	50*	x	46*	-1	52*
O=C(CNc1ccc(Br)cc1)NC(=O)NC1CCCCC1	26	-21	48*	59*	x	37*	x	37
Cc1cccc(N=N/C(=C\O)C(=O)c2ccc(Br)cc2)c1	36	-79	57*	64*	53*	52*	x	44*

Source: PubChem BioAssay (several laboratories)
